Here are results for 71 molecules from ChEMBL document CHEMBL4513216, “Probing the Open Global Health Chemical Diversity Library for Multistage-Active Starting Points for Next-Generation Antimalarials” (ACS Infect Dis, 2020).

SMILES strings stand for the structures. Among all 69,000 compounds or so, about 8,600 (12%) showed an effect of 50% or more. The list comes from a sample in which strong results are over-represented; it also holds similar structures and randomly drawn compounds.

This experiment relates to Plasmodium berghei. As to the kind of experiment: Screen against P. berghei liver stage (PbLuc), transformed with Luciferase, at 10uM. The note with it: tested at 10 uM. The class given is functional, HepG2.
Regarding `Cn1nccc1C(=O)N1CCOC(Cc2ccc(Cl)cc2)C1` (stereo unspecified), the INHIBITION worked out at 0.301%. Next, `CNC(=O)[C@@H]1[C@H]2CN(Cc3ccccn3)CCN2C[C@H]1c1ccccc1`: 8.61%; `CC(C)c1ccc(CN2CCCC3(CC2)CN(C)C(=O)O3)cc1` (stereo unspecified): -58.7%; `COC[C@@H]1CCC[C@]12CN(S(=O)(=O)c1cccs1)CCO2`: 54.1%.

On to `CC(C)c1noc(-c2ccc(NCCCN3CCCC(O)C3)nc2)n1` (stereo unspecified), for which the INHIBITION came to 53%.

Take `O=C(c1cnc2ccc(F)cc2c1NCc1ccco1)N1CCCCC1`: the INHIBITION was -6.73%. Take `N#Cc1ccc(CC(=O)N2CCC(Nc3cccnn3)CC2)cc1`: the INHIBITION was -3.7%.

Consider `CCn1ccc(NC(=O)CN2C(=O)C(C)(C)c3ccccc32)n1`, for which the INHIBITION came out at 23.1%.

In the case of `Cc1nn(CCNc2ncnc3c2NC(=O)CN3)c(C)c1Cl`, the INHIBITION turned out to be 42.4%. Next, `CC(C)c1sc(Br)nc1C(=O)NCc1ccco1`: -7.81%; `CCn1nc(C)c(NC(=O)CN(C)C(C)c2ccon2)c1C` (stereo unspecified): -22.1%. For `CNCc1n[nH]c(=O)n1-c1cccc(Cl)c1Cl`, the INHIBITION is 25.1%. With `Cc1cccc(N2CCOCC3(C2)CN(c2ccccc2)C(=O)CO3)n1` (stereo unspecified), the INHIBITION turned out to be 59.3%. Take `O=C(NCCCn1cccn1)N1CCCC1c1ccncc1` (stereo unspecified): the INHIBITION amounted to 9.3%. Regarding `CC1CCCN(Cc2ccc(OCc3nccn3C)cc2)C1` (stereo unspecified), the INHIBITION is on record as 33.3%. Consider `CCc1nc(CN2CCN(c3ncnc4cc(F)ccc34)CC2)no1`, for which the INHIBITION amounted to 91.8%.

For the molecule `CCNc1cc2c(nn1)CCN(C(=O)c1cc(C)n(C3CC3)c1C)C2`, the INHIBITION is 35.9%. Next, `COCCCSc1ccc(NC(=O)Nc2cn[nH]c2)cc1`: 41.2%. Next, `Fc1cccc2ncnc(NCCCc3ccncc3)c12`: 73%.

Consider `O=C(NCCOCC(F)(F)F)c1ccc(-c2ccccc2)[nH]c1=O`, for which the INHIBITION is on record as 14.4%.

Regarding `CNc1cncc(C2CCN(C(=O)c3coc(C)n3)CC2)n1`, the INHIBITION is 58%. Next, `Cn1nc(C(=O)NCc2ccc(F)cc2)c2c1CCS(=O)(=O)C2`: 21.7%. As to `O=C1NCC(C(=O)Nc2ncc(Cc3ccc(F)cc3)s2)N1` (stereo unspecified), the INHIBITION came to 26.5%. For the molecule `Cc1cnn(C2CN(CC(=O)NCCc3ccsc3)C2)c1`, the INHIBITION worked out at 22.3%.

For `O=C(CN1CCOc2ccccc2C1)NCc1cc2n(n1)CCNC2`, the INHIBITION amounted to 21.7%. `CS(=O)(=O)N1CCN(c2ccnc(N3CCCC3)n2)CC1`: the INHIBITION was 50.8%. Next, `O=C(NCCNc1ncccn1)C1CCN(C(=O)c2ccoc2)CC1`: -2.53%.

Consider `CN(C)C(=O)c1n[nH]c2c1CN(Cc1ccccn1)CC2`, for which the INHIBITION is on record as -27%. Next, `CN(Cc1nnc2ccccn12)C(=O)CCC1CCCC1`: 54.7%; `CCCC(=O)N1CCC(O)(Cn2c(CC)nc3ccccc3c2=O)CC1`: 41.5%.

As for `Cc1cc(CNC2(CO)CCOCC2)ccc1Br`, the INHIBITION came out at 18.6%. Consider `CCc1nnc2n1CCN(c1nc(C)cc(N(C)C)n1)C2`, for which the INHIBITION amounted to 71.5%. Next, `CCNC(=O)[C@@H]1C[C@H](N)CN1C(=O)CCc1ccc(C)c(C)c1`: 30.9%; `CN(Cc1nnn(CC2CCC2)n1)C(=O)c1ccccc1`: -19.1%; `O=C(c1ncccn1)N1CCC[C@]2(C[C@H](OCC3CC3)CO2)C1`: 40.4%. For `CN1N=C(c2nc(Cc3cccc(Br)c3)no2)CCC1=O`, the INHIBITION is 25.4%. As for `Cc1ccc(CC(=O)N2CCOCC2c2ncon2)cc1` (stereo unspecified), the INHIBITION was found to be 19.4%. Next, `CCOC(C)c1noc(CN2CCN(CC3CCCC3)CC2)n1` (stereo unspecified): 28%. Next, `Cc1nn(C)c2nc(N(Cc3ccncc3)CC3CCCO3)sc12` (stereo unspecified): -24%.

As for `OC1(CNc2ccc(Br)cn2)CCC1`, the INHIBITION is reported as -28.6%. As to `CC(C)NC(=O)c1cc2c(s1)CCN2c1ncccn1`, the INHIBITION was -21.3%. Next, `CC(=O)N1CCC(c2c(CN(C)C)cnc3cc(C)nn23)CC1`: -0.8%; `N#Cc1cc(F)c(N2CCC(NS(=O)(=O)c3cccs3)CC2)c(F)c1`: 62.9%.

Consider `CC(C)c1nnc2n1CCN(C(=O)c1ccc3c(c1)CCC3)C2`, for which the INHIBITION turned out to be -12.2%. Next, `CN1CCN(C(=O)c2nnc3ccc(Cl)cc3n2)CC1`: 1.04%. Consider `CN(C)C(=O)COCc1cncc2c1CCN(Cc1ccccn1)C2`, for which the INHIBITION is -11%.

For `CCn1nnc2c1C(COCC(=O)N(C)C)CN(Cc1ccco1)C2` (stereo unspecified), the INHIBITION stood at -3.26%.

For `Cc1ccc(OCC(C)NS(=O)(=O)Cc2ccon2)cc1` (stereo unspecified), the INHIBITION was 48.5%. Next, `Cc1cnn(-c2cccc(N3CCN(c4cc(C)nc(C)n4)CC3)n2)c1`: 85.5%; `CN(c1ccc(C(C)(C)C)cc1)S(=O)(=O)c1cc(C(=O)O)cs1`: 20.6%; `O=C(CNCCn1cccn1)NCC1(c2ccccc2)CCC1`: 72.8%. Turning to `CC(C)c1nn(C)c(N(C)C)c1CNCc1ccc(N(C)C)nc1`, the INHIBITION was 13.5%. Next, `O=C1[C@H]2CN(C3CCOC3)C[C@H]2CN1c1ccccc1` (stereo partly specified): 10.5%; `Cc1nc(C)c(CNC(=O)N2CCN(c3ccc(Cl)cn3)CC2)s1`: 95.4%; `CCN1C(=O)C2(CCOCC2)c2cc(NC(=O)COC)ccc21`: -19.8%. On to `COCCCC1CCCCN1Cc1cn2cc(C)ccc2n1` (stereo unspecified), for which the INHIBITION is -17.2%. Regarding `CN(C)c1ccc(C(=O)Nc2ccn(CCc3ccncc3)n2)cc1`, the INHIBITION is 5.91%. Regarding `CCOc1ccc(-c2nc(C(=O)NCC3CCOC3)cs2)cc1` (stereo unspecified), the INHIBITION is -16%. On to `Cn1ccnc1CN1CCc2c(COCC3CC3)nn(C)c2C1`, for which the INHIBITION was found to be 38.5%. Next, `Cc1cc(C)nc(N2CCC(C(=O)Nc3n[nH]c(C)n3)CC2)n1`: 47.3%. Next, `Cc1nc(CN2CCCC(N(C)CCOCC(F)(F)F)C2)no1` (stereo unspecified): -13.5%. Next, `CCc1cnc(NCC2OCCc3ccccc32)nc1` (stereo unspecified): 44.3%; `O=C1NCCCCC1NCc1csc(-c2ccccn2)n1` (stereo unspecified): 8.07%. As to `c1ccc(-c2nc(CN3CCOC(Cn4cncn4)C3)cs2)cc1` (stereo unspecified), the INHIBITION came out at 18.2%.

`Cc1c(Br)cccc1C(=O)NCC1CCCNC1` (stereo unspecified): the INHIBITION turned out to be 42.3%. In the case of `CC(=O)c1ccc(CN2CC(Oc3ccccc3C)C2)cc1`, the INHIBITION came out at 52%. Consider `COc1ccc(C(N)=O)cc1NCc1ncc(-c2cccs2)o1`, for which the INHIBITION was 69.7%.

For `CC(C)(C)N1CCN(C(=O)Nc2cc(C(F)(F)F)c[nH]c2=O)CC1`, the INHIBITION stood at 33.3%. Next, `CCc1ccc(NC(=O)C2OC(c3cccs3)=NN2C(C)=O)cc1` (stereo unspecified): 52.1%. Next, `CNC(=O)c1cnc2n1CCN(Cc1cccnc1)C2`: 49.1%; `Cc1cc(S(=O)(=O)N2CCC(S(C)(=O)=O)C2)ccc1F` (stereo unspecified): 6.09%.
